The sample as a whole holds a higher share of the strongest signals than the screen did.
Tests used:
Assay in all cases: glycan array binding signal (z-score within array); higher = stronger binding
Details in all cases: glycan notation: IUPAC condensed, linker removed
[1] = molecular target: Fuc(a1-2)Gal(b1-4)GlcNAc
Summary of the method: (§1)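 Glycan array data were curated from 3228 arrays in the Consortium for Functional Glycomics database and kept only where the protein sequence was available. Glycan names were converted to IUPAC-condensed notation, and columns mapping to the same glycan were averaged. The binding signal is a within-array Z-score, averaged across arrays of the same protein sequence at different concentrations or buffers and across linkers. Negative Z-scores can be read as non-binding.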

[2] = molecular target: Fuc(a1-2)Gal(b1-4)GlcNAc(b1-2)Man(a1-3)[Fuc(a1-2)Gal(b1-4)GlcNAc(b1-2)Man(a1-6)]Man(b1-4)GlcNAc(b1-4)[Fuc(a1-6)]GlcNAc
Summary of the method: as §1

[3] = molecular target: Fuc(a1-2)Gal6S(b1-3)GlcNAc
Summary of the method: as §1

[4] = molecular target: Fuc(a1-2)Gal6S(b1-3)GlcNAc6S
Summary of the method: as §1

[5] = molecular target: Fuc(a1-2)[Gal(a1-3)]Gal
Summary of the method: as §1

[6] = molecular target: Fuc(a1-2)[Gal(a1-3)]Gal(b1-3)GlcNAc
Summary of the method: as §1

[7] = molecular target: Fuc(a1-2)[Gal(a1-3)]Gal(b1-3)GlcNAc(b1-2)Man(a1-3)[Fuc(a1-2)[Gal(a1-3)]Gal(b1-3)GlcNAc(b1-2)Man(a1-6)]Man(b1-4)GlcNAc(b1-4)[Fuc(a1-6)]GlcNAc
Summary of the method: as §1

[8] = molecular target: Fuc(a1-2)[Gal(a1-3)]Gal(b1-4)GlcNAc(b1-6)GalNAc
Summary of the method: as §1

[9] = molecular target: Fuc(a1-2)[GalNAc(a1-3)]Gal(b1-3)GlcNAc(b1-2)Man(a1-3)[Fuc(a1-2)[GalNAc(a1-3)]Gal(b1-3)GlcNAc(b1-2)Man(a1-6)]Man(b1-4)GlcNAc(b1-4)[Fuc(a1-6)]GlcNAc
Summary of the method: as §1

[10] = molecular target: Fuc(a1-2)[GalNAc(a1-4)]Gal(b1-4)GlcNAc
Summary of the method: as §1

[11] = molecular target: Fuc(a1-3)[Gal(b1-4)]GlcNAc
Summary of the method: as §1

[12] = molecular target: Fuc(a1-3)[Gal(b1-4)]GlcNAc(b1-6)GalNAc
Summary of the method: as §1

[13] = molecular target: Gal(a1-3)Gal(b1-3)GlcNAc
Summary of the method: as §1

[14] = molecular target: Gal(a1-3)Gal(b1-3)GlcNAc(b1-2)Man
Summary of the method: as §1

[15] = molecular target: Gal(a1-3)Gal(b1-3)GlcNAc(b1-2)Man(a1-3)[Gal(a1-3)Gal(b1-3)GlcNAc(b1-2)Man(a1-6)]Man(b1-4)GlcNAc(b1-4)GlcNAc
Summary of the method: as §1

[16] = molecular target: Gal(a1-3)Gal(b1-3)GlcNAc(b1-3)GalNAc
Summary of the method: as §1

[17] = molecular target: Gal(a1-3)Gal(b1-4)GlcNAc(b1-2)Man(a1-3)[Gal(a1-3)Gal(b1-4)GlcNAc(b1-2)Man(a1-6)]Man(b1-4)GlcNAc(b1-4)GlcNAc
Summary of the method: as §1

[18] = molecular target: Gal(a1-3)Gal(b1-4)[Fuc(a1-3)]GlcNAc
Summary of the method: as §1

[19] = molecular target: Gal(a1-3)GalNAc
Summary of the method: as §1

[20] = molecular target: Gal(a1-3)[Gal(a1-4)]Gal(b1-4)GlcNAc
Summary of the method: as §1

[21] = molecular target: Gal(b1-3)GalNAc(b1-3)Gal
Summary of the method: as §1

[22] = molecular target: Gal(b1-3)GlcNAc(b1-2)Man(a1-3)[Gal(b1-3)GlcNAc(b1-2)Man(a1-6)]Man(b1-4)GlcNAc(b1-4)[Fuc(a1-6)]GlcNAc
Summary of the method: as §1

[23] = molecular target: Gal(b1-3)GlcNAc(b1-3)Gal(b1-4)GlcNAc(b1-2)[Gal(b1-3)GlcNAc(b1-3)Gal(b1-4)GlcNAc(b1-6)]Man(a1-6)[Gal(b1-3)GlcNAc(b1-3)Gal(b1-4)GlcNAc(b1-2)Man(a1-3)]Man(b1-4)GlcNAc(b1-4)[Fuc(a1-6)]GlcNAc
Summary of the method: as §1

[24] = molecular target: Gal(b1-3)GlcNAc6S
Summary of the method: as §1

[25] = molecular target: Gal(b1-3)[Fuc(a1-4)]GlcNAc
Summary of the method: as §1

[26] = molecular target: Gal(b1-3)[Fuc(a1-4)]GlcNAc(b1-6)GalNAc
Summary of the method: as §1

[27] = molecular target: Gal(b1-4)GlcNAc(b1-2)Man
Summary of the method: as §1

[28] = molecular target: Gal(b1-4)GlcNAc(b1-2)[Gal(b1-4)GlcNAc(b1-4)]Man(a1-3)[GlcNAc(b1-4)][Gal(b1-4)GlcNAc(b1-2)[Gal(b1-4)GlcNAc(b1-6)]Man(a1-6)]Man(b1-4)GlcNAc(b1-4)GlcNAc
Summary of the method: as §1

[29] = molecular target: Gal(b1-4)GlcNAc(b1-3)Gal(b1-4)GlcNAc
Summary of the method: as §1

[30] = molecular target: Gal(b1-4)GlcNAc(b1-6)Gal(b1-4)GlcNAc
Summary of the method: as §1

[31] = molecular target: Gal3S(b1-4)Glc
Summary of the method: as §1

B1: FimA-N2 (Actinomyces oris) (protein)
chain: MHHHHHHSSGVDLGTENLYFQSNAWIYDVNVYPKNEAIDVDKTIQAQKLNGYGVGSLIKFPVESTAPTLDAKSFYKYFQLKDTLDERLSEVTATDVSLEGTPLQPTDYKVETKQQTVTVTFTAEGLKKIKAAPGKKVSAVFQGKVTKAGNGAITNRAQVISDTLYAEQPPTPETPPTDPENPPTSDEVISRWGDLSIKKVDTHQQGQTKA
- glycan array binding signal (z-score) [1]: 0.416
- glycan array binding signal (z-score) [2]: 2.43
- glycan array binding signal (z-score) [3]: 1.35
- glycan array binding signal (z-score) [4]: 3.98
- glycan array binding signal (z-score) [5]: 1.78
- glycan array binding signal (z-score) [6]: -0.75
- glycan array binding signal (z-score) [7]: -0.838
- glycan array binding signal (z-score) [8]: 2.61
- glycan array binding signal (z-score) [9]: -0.909
- glycan array binding signal (z-score) [10]: 0.482
- glycan array binding signal (z-score) [11]: -0.144
- glycan array binding signal (z-score) [12]: -0.225
- glycan array binding signal (z-score) [13]: 1.02
- glycan array binding signal (z-score) [14]: 2.25
- glycan array binding signal (z-score) [15]: 0.101
- glycan array binding signal (z-score) [16]: -0.826
- glycan array binding signal (z-score) [17]: -1.06
- glycan array binding signal (z-score) [18]: -1.47
- glycan array binding signal (z-score) [19]: -0.66
- glycan array binding signal (z-score) [20]: 2.77
- glycan array binding signal (z-score) [21]: -0.678
- glycan array binding signal (z-score) [22]: 2.23
- glycan array binding signal (z-score) [23]: 3.71
- glycan array binding signal (z-score) [24]: -0.106
- glycan array binding signal (z-score) [25]: 0.004
- glycan array binding signal (z-score) [26]: -0.651
- glycan array binding signal (z-score) [27]: -0.413
- glycan array binding signal (z-score) [28]: -0.356
- glycan array binding signal (z-score) [29]: 1.55
- glycan array binding signal (z-score) [30]: -0.5
- glycan array binding signal (z-score) [31]: 0.216
